PI5P4K alpha inh: inhibitors of human PI5P4K alpha; AID 652105; max response, %; PI5P4Kalpha enzyme, ADP-Glo luminescence, 60 min; stronger effect = lower value; P48426; actives 1.2% (n = 330,000); active = max response of -50% or lower; inconclusive = between -30% and -50%; inactive = -30% or higher; note: value at the top dose of about 77 µM; % is set by controls: 0 for no effect and ±100 for the full control effect
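Human PI5P4Kalpha with substrate in 0.038 M HEPES pH 7.4, 0.28 mM EGTA, 0.1% CHAPS, 5% DMSO; reaction started with 5 microM ATP (final), 60 min at room temperature. ADP formed read by ADP-Glo luminescence.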
Pin1 inhibitor: human Pin1 inhibition. Potency, µM (highest dose often 115 µM), without a hit: at the top dose activity, negative = inhibition, usual class: inhibitors. Q13526. Pin1 FP peptide displacement, HiFluor488, 10 min. actives 0.009% (n = 390,000). AID 504891; active = well fitted inhibition curve with a large enough effect in the polarisation, with a control signal flat, not every such curve was filed as active; inconclusive = small, poorly fitted or top-dose-only effect, or effect the other way, or a change in a side signal; inactive = no such curve, though single readings can be large or run the other way; the % refers to the polarisation; note: potency is the fitted concentration of half-maximal effect; % is set by controls: 0 for no effect and ±100 for the full control effect
FEN1 inhibitor: inhibitors of human flap endonuclease 1; P39748; Recombinant FEN1 flap cleavage, fluorescence, 15 min; Potency, µM (series often up to 114 µM), inactives show top-dose activity change, negative = inhibition, hits mostly inhibitors; actives 0.35% (n = 390,000); AID 588795; note: potency is the fitted concentration of half-maximal effect; % is set by controls: 0 for no effect and ±100 for the full control effect; nearly all actives have a fitted effect of over 65% in size
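Enzyme 10 nM, 15 min RT preincubation with compound; start with substrate 50 nM final; reads at 0 and 15 min; qHTS titration, four-parameter Hill fit.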
Glioma ERSR ind: induces the endoplasmic reticulum stress response in human glioma cells; actives 0.02% (n = 420,000); Potency, µM, inactives show top-dose activation, hits mostly activators; U87-MG GRP78 promoter luciferase reporter, 16 h; AID 602332; note: potency is the fitted concentration of half-maximal effect; series mostly up to about 76 µM; % of control where 0% means no effect; nearly all actives have a fitted effect of over 35% in size
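Stably transfected U87-MG human glioma cells carrying a GRP78-based luminescent sensor were seeded at 1000 cells/well, pin-dosed with compounds and incubated 16 h. Luciferase reagent was then added, and end-point luminescence was read after 10 min at room temperature.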
PGK inhibitor: T. brucei PGK inhibition; P07378; actives 0.043% (n = 380,000); Potency, µM (top dose mostly 57.5 µM), without a hit: at the top dose activity change, negative = inhibition, actives largely listed as inhibitors; AID 602233; PGK/GAPDH coupled, Kinase-Glo luminescence, 60 min; note: potency is the fitted concentration of half-maximal effect; % is set by controls: 0 for no effect and ±100 for the full control effect; nearly all actives have a fitted effect of over 60% in size
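Recombinant glycosomal PGK reaction used 1,3-bisphosphoglycerate generated in-well by GAPDH (100nM final) in 100mM TEA pH 7.6, 5mM MgCl2, 0.01% Tween-20. After 60 minutes at room temperature, ATP was read by Kinase-Glo Plus luminescence end-point.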
WRN helicase inh-1: WRN helicase (human) inhibition; Q14191; AID 651768; WRN helicase unwinding, fluorescent forked duplex, kinetic; actives 0.46% (n = 360,000); Potency, µM (highest dose often 114 µM), without a hit: at the highest dose activity change, negative = inhibition, actives largely listed as inhibitors; note: potency is the fitted concentration of half-maximal effect; % is set by controls: 0 for no effect and ±100 for the full control effect; nearly all actives have a fitted effect of over 55% in size
Target sequence (Q14191 whole entry, looked up): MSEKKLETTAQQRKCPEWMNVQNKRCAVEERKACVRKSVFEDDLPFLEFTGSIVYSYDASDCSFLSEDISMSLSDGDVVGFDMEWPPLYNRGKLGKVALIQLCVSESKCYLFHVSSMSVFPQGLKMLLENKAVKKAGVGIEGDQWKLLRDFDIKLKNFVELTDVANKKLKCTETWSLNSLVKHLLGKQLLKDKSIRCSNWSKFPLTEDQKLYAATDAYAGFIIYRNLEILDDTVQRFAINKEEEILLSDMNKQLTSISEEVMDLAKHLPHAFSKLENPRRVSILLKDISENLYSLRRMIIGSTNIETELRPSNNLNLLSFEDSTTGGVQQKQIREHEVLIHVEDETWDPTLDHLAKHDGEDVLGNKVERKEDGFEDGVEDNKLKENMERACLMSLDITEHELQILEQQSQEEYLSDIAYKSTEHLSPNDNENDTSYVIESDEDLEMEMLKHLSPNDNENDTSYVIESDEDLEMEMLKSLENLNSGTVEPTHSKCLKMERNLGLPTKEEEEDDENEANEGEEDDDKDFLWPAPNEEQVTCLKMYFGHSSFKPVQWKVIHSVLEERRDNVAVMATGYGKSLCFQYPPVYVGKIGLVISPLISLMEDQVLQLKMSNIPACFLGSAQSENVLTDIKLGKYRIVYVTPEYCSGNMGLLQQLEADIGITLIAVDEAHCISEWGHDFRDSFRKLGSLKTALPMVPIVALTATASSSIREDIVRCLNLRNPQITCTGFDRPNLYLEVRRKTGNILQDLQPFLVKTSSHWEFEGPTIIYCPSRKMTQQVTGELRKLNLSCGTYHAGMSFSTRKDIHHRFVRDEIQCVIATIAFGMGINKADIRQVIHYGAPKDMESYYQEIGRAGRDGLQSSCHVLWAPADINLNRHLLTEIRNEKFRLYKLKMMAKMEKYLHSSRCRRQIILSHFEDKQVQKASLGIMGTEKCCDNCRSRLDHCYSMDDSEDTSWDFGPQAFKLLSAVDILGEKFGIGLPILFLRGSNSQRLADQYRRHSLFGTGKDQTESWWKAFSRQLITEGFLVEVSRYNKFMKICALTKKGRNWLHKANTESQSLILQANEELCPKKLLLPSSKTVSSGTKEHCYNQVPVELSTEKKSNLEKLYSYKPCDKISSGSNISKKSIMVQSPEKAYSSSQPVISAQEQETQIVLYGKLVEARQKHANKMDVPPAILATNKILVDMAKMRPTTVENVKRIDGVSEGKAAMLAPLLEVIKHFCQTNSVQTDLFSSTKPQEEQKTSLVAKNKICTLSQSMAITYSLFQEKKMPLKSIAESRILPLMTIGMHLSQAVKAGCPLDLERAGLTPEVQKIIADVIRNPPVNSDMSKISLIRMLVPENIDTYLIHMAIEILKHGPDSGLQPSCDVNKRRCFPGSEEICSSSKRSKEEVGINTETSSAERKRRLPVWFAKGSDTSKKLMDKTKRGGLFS
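Kinetic fluorescence helicase assay: unwinding of a quenched forked DNA duplex (100 nM final) with 2 mM ATP final raises red fluorescence (525/598 nm). Compounds sat 15 min at room temperature with 20 nM WRN beforehand.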
WRN helicase inh-2: confirmation of human WRN helicase inhibitors; AID 720497; actives 63% (n = 610); Potency, µM (doses to about 57.1 µM), without a hit: at the top dose activity, negative = inhibition, most hits filed as inhibitors; shares compounds with WRN helicase inh-1; WRN helicase DNA unwinding, fluorescence kinetic; note: potency is the fitted concentration of half-maximal effect; nearly all actives have a fitted effect of over 65% in size
TO displacement: counter-screen for WRN helicase inhibitors: DNA binding. actives 10% (n = 610). thiazole orange DNA binding displacement, fluorescence. Potency, µM (titrated, usually from 57.1 µM), for inactives: top-dose activity change, negative = inhibition, usual class: inhibitors. shares compounds with WRN helicase inh-1;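 note: drop in dye fluorescence marks compound binding to DNA; potency is the fitted concentration of half-maximal effect; % is set by controls: 0 for no effect and ±100 for the full control effect; nearly all actives have a fitted effect of over 60% in size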
BLM counter: blocks human BLM helicase in WRN counterscreen; AID 720503; Recombinant BLM helicase DNA unwinding, red fluorescence; shares compounds with WRN helicase inh-1; Potency, µM (series often up to 57.1 µM), inactives show top-dose activity change, negative = inhibition, hits mostly inhibitors; actives 60% (n = 610); note: potency is the fitted concentration of half-maximal effect; nearly all actives have a fitted effect of over 60% in size
* hit, by the source's call; [ ] = remark or other dose. A selection: hits, their analogues and other compounds. The true share with any hit is near 1.3%. Unless noted, calls come from the whole dose curve; as a rule, active = well fitted curve in the direction sought with a large enough effect; inconclusive = small, poorly fitted or top-dose-only effect, or another doubt; inactive = no such curve, though single readings can be large; an effect the other way counts as inactive or inconclusive.

For Oc1ccc(C2CNCCc3c2cc(O)c(O)c3Cl)cc1 (stereo not given) the results were PI5P4K alpha inh 5, Pin1 inhibitor -11%, FEN1 inhibitor 9%, Glioma ERSR ind inconclusive, PGK inhibitor 0%, WRN helicase inh-1 inconclusive, WRN helicase inh-2 19µM*, TO displacement -1% and BLM counter 24µM*.
`Oc1cc2c(cc1C(c1ccc(Br)cc1)N1CCCC1)OCO2` (stereo not given) gave PI5P4K alpha inh -102*, Pin1 inhibitor 5%, FEN1 inhibitor 1%, Glioma ERSR ind -7%, PGK inhibitor inactive, WRN helicase inh-1 45µM*, WRN helicase inh-2 inconclusive, TO displacement -11% and BLM counter inconclusive.
CSc1ncccc1C(=O)N1CCOc2ccc(C(C)(O)CCn3cccn3)cc2C1 (stereo not given) was read as Glioma ERSR ind -4%.
Screening CO[C@H]1[C@H](NC(=O)c2ccco2)c2ccccc2C12CCN(Cc1cnc(N(C)C)s1)CC2 returned Glioma ERSR ind -4%.
CCS(=O)(=O)Nc1cccc(-c2cn3c(n2)SCC3)c1 was read as PI5P4K alpha inh -1, Pin1 inhibitor 0%, FEN1 inhibitor 16%, Glioma ERSR ind -3%, PGK inhibitor 9% and WRN helicase inh-1 -1%.
Screening Oc1ccc(/C=N/N=C/c2ccc(O)c(O)c2)cc1O returned PI5P4K alpha inh -8, Pin1 inhibitor 0%, FEN1 inhibitor inconclusive, Glioma ERSR ind 11%, PGK inhibitor inconclusive, WRN helicase inh-1 0.75µM*, WRN helicase inh-2 0.61µM*, TO displacement -16% and BLM counter 1.1µM*.
For O=C(COc1ccc(/C=N/NC(=O)c2ccccc2O)cc1)Nc1ccc([N+](=O)[O-])cc1 the results were PI5P4K alpha inh 0, Pin1 inhibitor -8%, FEN1 inhibitor 3%, Glioma ERSR ind -3%, PGK inhibitor -4%, WRN helicase inh-1 17µM*, WRN helicase inh-2 11µM*, TO displacement inconclusive and BLM counter 4.8µM*.
O=S(=O)(Cc1ccccc1)N(O)c1ccccc1 was read as PI5P4K alpha inh -17, Pin1 inhibitor -1%, FEN1 inhibitor -21%, Glioma ERSR ind -2%, PGK inhibitor -10%, WRN helicase inh-1 inconclusive, WRN helicase inh-2 1%, TO displacement -7% and BLM counter 0%.
O=C(NCCc1ccccc1)C(c1ccncc1)N(C(=O)c1csnn1)C1CC1 (stereo not given) was read as Pin1 inhibitor 4%, FEN1 inhibitor -5%, Glioma ERSR ind -3%, PGK inhibitor -3% and WRN helicase inh-1 7%.
Screening CC(NC(=O)COC(=O)/C=C/c1ccc([N+](=O)[O-])cc1)c1ccccc1 (stereo not given) returned PI5P4K alpha inh 16, Pin1 inhibitor -6%, FEN1 inhibitor -100%, Glioma ERSR ind -4%, PGK inhibitor -1%, WRN helicase inh-1 inconclusive, WRN helicase inh-2 -3%, TO displacement -4% and BLM counter -7%.
O=C1/C(=C/C=C/c2ccco2)SC(=S)N1c1ccc(O)cc1 was read as PI5P4K alpha inh -102*, Pin1 inhibitor inconclusive, FEN1 inhibitor 14µM*, Glioma ERSR ind -1%, PGK inhibitor inconclusive, WRN helicase inh-1 32µM*, WRN helicase inh-2 12µM*, TO displacement inconclusive and BLM counter 8.6µM*.
